# Test results reported in PubChem BioAssay (NCATS).
# Results filed as inconclusive are left out. Active and inactive are the calls of the source. The call rests on the fitted dose curve; in most records, active means well fitted curve in the direction sought with a large enough effect; inconclusive means small, poorly fitted or top-dose-only effect, or another doubt; inactive means no such curve, though single readings can be large; an effect the other way counts as inactive or inconclusive.
# Experiment: BET inhibitor-based combinations targeting novel dependencies in MECOM-rearranged (r) AML: UCSD-AML1 cell line (AID 2202235); further: nearly all actives have a fitted effect of over 40% in size;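 on viability (% of control): plate controls were DMSO vehicle wells for no effect and blank wells for full effect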
# Settings: UCSD-AML1 AML cells viability, CellTiter-Glo, 48 h; series mostly up to 46 µM; viability (% of control): at the top concentration
# Summary of the method: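 Cells at 500/well were exposed for 48 hr to MIPE v5.0 drugs as 11-point dose curves. Viability was read by CellTiter-Glo luminescence and normalized to DMSO and empty-well controls. Activity was expressed as AUC and per-cell-line Z-AUC.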
# Potency means the concentration at half of the fitted maximal effect.
SMILES,Potency,viability (% of control)
O=C(Nc1cn[nH]c1-c1nc2ccc(CN3CCOCC3)cc2[nH]1)NC1CC1,0.118 µM (active),
CCCC1(CCC)CCC2(CCN(CCCN(CC)CC)C2)CC1,8.33 µM (active),
N#Cc1ccc(COC[C@H]2O[C@@H](n3c(NCc4ccc(Cl)c(Cl)c4)nc4c(N)ncnc43)[C@H](O)[C@@H]2O)cc1,2.63 µM (active),
c1ccc(Cn2c(-c3ccc(OCC(C4CCNCC4)n4c(-c5ccccc5)nc5ccccc54)cc3)nc3ccccc32)cc1 (configuration not stated),26.3 µM (active),
Cn1ncc(Cl)c1-c1cc(C(=O)NC(CN)Cc2ccc(F)c(F)c2)oc1Cl (configuration not stated),13.2 µM (active),
CON(C)C(=O)N1N=C(c2cc(F)ccc2F)S[C@@]1(CCCN)c1ccccc1,0.0105 µM (active),
Cc1cnc(Nc2ccc(CN3CCOCC3)cc2)nc1Nc1cccc(S(=O)(=O)NC(C)(C)C)c1,1.48 µM (active),
O=C(c1ccc(F)c(F)c1Nc1ccc(I)cc1F)N1CC(O)([C@@H]2CCCCN2)C1,0.296 µM (active),
Cc1cnc(-c2ccccc2C(C)C)nc1NCc1ccc(-n2ccnn2)cc1,,74.6% (inactive)
Cn1ncc(Cl)c1-c1cc(C(=O)N[C@H](CN)Cc2ccc(F)c(F)c2)sc1Cl,13.2 µM (active),
Cc1[nH]c2ccccc2c1CCNCc1ccc(/C=C/C(=O)NO)cc1,0.0934 µM (active),
COC(C)(C)CCn1nc(Nc2c(C)cccc2C)c2cnc(Nc3ccc(OCCN4CCCC4)c(F)c3)nc21,9.34 µM (active),

# Experiment: BET inhibitor-based combinations targeting novel dependencies in MECOM-rearranged (r) AML: AML-191 cell line (AID 2202236; further: nearly all actives have a fitted effect of over 35% in size;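 on viability (% of control): plate controls were vehicle wells for no effect and wells without cells for full effect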)
# Settings: AML-191 viability, CellTiter-Glo luminescence, 48 h; series mostly up to 46 µM; viability (% of control): at the top concentration
# Summary of the method: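 AML cell lines seeded at 500 cells/well, treated with 11-point dose curves for 48 h. Viability by CellTiter-Glo luminescence, normalised to DMSO and empty wells; activity expressed as AUC and per-cell-line Z-transformed AUC.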
SMILES,Potency,viability (% of control)
CCOC(=O)[C@@H](N)Cc1ccc(-c2cc(O[C@H](c3ccc(Cl)cc3-n3ccc(C)n3)C(F)(F)F)nc(N)n2)cc1,23.5 µM (active),
O=C(Nc1cn[nH]c1-c1nc2ccc(CN3CCOCC3)cc2[nH]1)NC1CC1,2.09 µM (active),
COCCOC(=O)C1=C(C)NC2=C(C(=O)CC(c3ccccc3OC)C2)C1c1cccc(O)c1 (configuration not stated),14.8 µM (active),
Cn1ncc(Cl)c1-c1cc(C(=O)NC(CN)Cc2ccc(F)c(F)c2)oc1Cl (configuration not stated),20.9 µM (active),
CON(C)C(=O)N1N=C(c2cc(F)ccc2F)S[C@@]1(CCCN)c1ccccc1,0.0132 µM (active),
Cc1cnc(Nc2ccc(CN3CCOCC3)cc2)nc1Nc1cccc(S(=O)(=O)NC(C)(C)C)c1,2.63 µM (active),
OCCNC1CCCc2c1[nH]c1ccc(-c3ccccc3)cc21 (configuration not stated),16.6 µM (active),
CCC(=O)NS(=O)(=O)c1ccc(-c2c(-c3ccccc3)noc2C)cc1,,119% (inactive)
O=C(c1ccc(F)c(F)c1Nc1ccc(I)cc1F)N1CC(O)([C@@H]2CCCCN2)C1,8.33 µM (active),
CNCc1ccc(C)c(NC(=O)c2ccc(Nc3nc(-c4ccccc4)c4ccccc4n3)cc2)c1,20.9 µM (active),
COc1ccc(C(=O)CC2(O)C(=O)Nc3c(Cl)ccc(Cl)c32)cc1 (configuration not stated),1.05 µM (active),
Cn1ncc(Cl)c1-c1cc(C(=O)N[C@H](CN)Cc2ccc(F)c(F)c2)sc1Cl,26.3 µM (active),
C[C@H]1O[C@@H](O[C@H]2[C@@H](O)C[C@H](O[C@H]3[C@@H](O)C[C@H](O[C@H]4CC[C@@]5(C)[C@H](CC[C@@H]6[C@@H]5C[C@@H](O)[C@]5(C)[C@@H](C7=CC(=O)OC7)CC[C@]65O)C4)O[C@@H]3C)O[C@@H]2C)C[C@H](O)[C@@H]1O,0.132 µM (active),
Cc1[nH]c2ccccc2c1CCNCc1ccc(/C=C/C(=O)NO)cc1,0.0833 µM (active),
COC(C)(C)CCn1nc(Nc2c(C)cccc2C)c2cnc(Nc3ccc(OCCN4CCCC4)c(F)c3)nc21,14.8 µM (active),
